Measured values: ChEMBL document CHEMBL4513216, “Probing the Open Global Health Chemical Diversity Library for Multistage-Active Starting Points for Next-Generation Antimalarials” (ACS Infect Dis, 2020)
Out of some 65,000 compounds screened, about 2,100 (3.2%) showed an effect of 50% or more. The median lay at about -52%. What follows is part of a selection rich in strong results, with near analogues and random picks from the rest.

Each compound was assayed on Plasmodium falciparum (assay: Screen against P. falciparum Asexual Blood Stage (ABS), at 5uM). Settings: tested at 5 uM.
Type: functional, Dd2

SMILES | INHIBITION [%]
Fc1cccc(-c2nnn3c2COC(CNCc2ccsc2)C3)c1 (stereo unspecified) | -82.8
O=S(=O)(N1CCCC1)N1CC[C@H](c2ccccc2)[C@H]2NCCCC[C@H]21 | 48.5
Cc1ccc(-c2noc(CN3CCOC(CN(C)C)C3)n2)cc1F (stereo unspecified) | 53.2
CN1CC2(CCN(Cc3cccc(C#N)c3)CC2)CC1=O | -15.1
CN(Cc1ccccc1)C(=O)CCN1C[C@H](C2CC2)[C@@H](N(C)C)C1 | 51.9
COCCN(Cc1sccc1C)C(=O)C1CCN(C(C)C)CC1 | 57.7
c1cc(N2CCSCC2)ccc1CNc1cncc2nnnn12 | -119
CCn1ccnc1CN1CCN(C(C)C(=O)N2CCCC2)CC1 (stereo unspecified) | -81.3
CC(C)CC(NCc1cccs1)c1ccccn1 (stereo unspecified) | -21.4
CC(O)(CN1CCC(O)CC1)c1cccc(C(F)(F)F)c1 (stereo unspecified) | 58
CCN(C(=O)CN1CCCC1Cc1ccccc1)c1ccccc1 (stereo unspecified) | 61.3
CCCNC(=O)c1sccc1N(C)S(=O)(=O)c1ccc(Cl)cc1 | -84
CS(=O)(=O)N1Cc2ccnn2CC(C(=O)NCc2cccnc2)C1 (stereo unspecified) | -95.4
COc1ccc(-c2cccc3c2OC(CN)C3)cc1F (stereo unspecified) | 62.6
CCC1c2ccsc2CCN1Cc1cc2c(cc1OC)OCCO2 (stereo unspecified) | 67.3
N#Cc1cccc(OCCN2CCCC2C(=O)NCC(F)(F)F)c1 (stereo unspecified) | 1.9
CC(C)C(NC(N)=O)C(=O)NCc1ccc(N2CCCC2)nc1 (stereo unspecified) | -34.4
Cc1noc(C2CCN(C(=O)c3ccc(N(C)C)nc3)CC2)n1 | -27
Cc1cn2nc(Sc3nnc(C(C)C)n3C)sc2n1 | -104
C/C=C(\C)CN1C[C@H](NC(=O)CCOC)[C@@H](c2ccc(C)o2)C1 | -33.1
Cc1ccc(S(=O)(=O)N2CC[C@H]3CO[C@H](CN(C)C)[C@H]3C2)cc1 | 12.4
CCN(C(=O)CCOC)C(c1ccc(Cl)cc1)c1ccccn1 (stereo unspecified) | -56.9

SMILES | INHIBITION [%]
COc1ccccc1C1(CNc2nnc(C)c(C)c2C#N)CCOCC1 | 3.69
Cc1cc(C)cc(OCCN(C)C2CCOC2=O)c1 (stereo unspecified) | -68.2
Cc1nc(C(=O)N(C)CC2CCCO2)nn1-c1ccccc1C(C)C (stereo unspecified) | -143
COc1ccc(-n2ccc(C(=O)NCCN3CCC(C)CC3)n2)cc1 | -1.58
O=C1N(Cc2cccc(F)c2F)CCCC1(O)CNC1CCCC1 (stereo unspecified) | 60.2
COc1cccc(OC)c1-c1ccnc2cc(CC(=O)NC(C)C)nn12 | -158
COc1ccc(C(CNC(=O)c2c(C)noc2C)N(C)C)cc1 (stereo unspecified) | -125
Cc1cc(CN2CCc3c(CNc4ncccn4)cncc3C2)oc1C | 0.619
O=C1CC2(CNCCN(C(=O)Nc3ccccc3)C2)CN1 (stereo unspecified) | -59.9
CN1CCCC(c2nccnc2-c2cccc(Cl)c2)C1 (stereo unspecified) | 45.1
O=C(c1ccncc1)N1CC2(CCNCC2)c2cc(Cl)ccc21 | 60
CCn1nnc2c1C(COCC(=O)N(C)C)CN(Cc1ccoc1)C2 (stereo unspecified) | -97.7
CCOCCN1C[C@H](c2cccc(OC)c2)[C@@H](N)C1 | -3.38
CN(C)c1ncccc1CNS(=O)(=O)c1ccc(C(N)=O)cc1 | -34.2
CCCNC(=O)c1cccc(CNCc2csc(C(C)C)n2)c1 | -48.2
O=C(Cc1ccncc1)N1CCC2(CC1)CC(c1ccccc1)CO2 (stereo unspecified) | -26.8
CCN1CCC(CNCc2c[nH]nc2C(C)(C)C)C1 (stereo unspecified) | -143
O=C(c1cc(-n2cccn2)ccc1Cl)N1CCCC(N2CCCC2)C1 (stereo unspecified) | 65.8
CC1CCCCN1C(=O)CCc1nnc(-c2ccccc2)o1 (stereo unspecified) | -26.9
CN(C)c1cc(C(=O)N2CCCCC2)ccn1 | -78.5
COc1cc(C)ccc1S(=O)(=O)N[C@H]1CN(C(C)=O)C[C@@H]1C1CC1 | -120
CCc1ccc(C(=O)N2CC[C@H](Oc3cccnc3C)[C@@H](O)CC2)cc1 | -41

SMILES | INHIBITION [%]
O=C(NC1CCC1)[C@H]1C[C@H]2CN(CC3CC3)C[C@@H]1O2 | -98
CC1CCN(C(=O)C(C)N2CCN(c3nccs3)CC2)CC1 (stereo unspecified) | -55.4
O=C(NCCc1ccn(-c2ccccc2)n1)N1CCCC(CO)C1 (stereo unspecified) | -78.9
Clc1cc(CN2CCCC2Cn2cncn2)c2ncccc2c1 (stereo unspecified) | 2.88
CN1CCCN(c2nccc(-c3c[nH]nc3-c3ccncc3)n2)CC1 | 66.9
NC1CCCCN(Cc2ccccc2CS(=O)(=O)c2ccccc2)C1 (stereo unspecified) | 55.9
O=S(=O)(NCc1ccccc1)N(Cc1ccccn1)CC1CCCO1 (stereo unspecified) | -181
Cc1cnc(CCN(C)C(=O)c2cccc(C)c2O)s1 | -152
FC(F)(F)CCc1ccnc(NC2CCC(n3cnnc3)CC2)n1 (stereo unspecified) | -54.2
Cc1ccc(CN2CCC3(C2)C(=O)N(CC2CC2)c2ccccc23)s1 (stereo unspecified) | -74.8
CC(C)CNC(=O)c1cccc(CN2CCc3c(ncn3C)C2)c1 | -103
CC1CN(c2ncccc2C(=O)Nc2cccc3c2CCCC3)CCN1 (stereo unspecified) | 10.3
COc1cc(NC2CCS(=O)(=O)CC2)ncn1 | -119
O=C(N[C@@H]1CNCCC[C@H]1O)c1ccc(OCc2ccccc2)cc1 | 63.2
O=C(c1ccc(S(=O)(=O)NCCc2ccncc2)cc1)N1CCCC1 | -36.5
CC(C)Nc1nc(N2CCCC2)nc2c1CN(c1ncc(F)cn1)CC2 | 23.3
Cc1ccc2c(c1)OC(C)(C)CC2NC(=O)C1CCN(C)CC1 (stereo unspecified) | 30.2
CS(=O)(=O)CCC(=O)N1C[C@H]2CC[C@@H](C1)N(Cc1ccccc1)C2=O | -72.6
CCO[C@H]1CC[C@H]2[C@H]1OCCN2C(=O)c1nn(C)c2ccccc12 | -77.6
CCCn1nc2c(cc1=O)CN(c1ncnc3ccsc13)CC2 | -43
CCCn1nnc2c(sc3nc(N4CCOCC4)c4c(c32)CCC4)c1=O | -102
CCc1ccc(CN2C[C@@H]3OCCN(c4ccnc(N(C)C)n4)[C@@H]3C2)o1 | 9.71
